Source: PubChem BioAssay (National Center for Advancing Translational Sciences (NCATS))
Pol kappa inh – blocks human DNA polymerase kappa activity; Q9UBT6; 0.53% of 400,000 active; Potency, µM (highest dose often 107 µM), for inactives: at the top dose activity, negative = inhibition, hits mostly inhibitors; AID 588579; purified Pol kappa, fluorescent DNA synthesis assay, 10 min; note: % is set by controls: 0 for no effect and ±100 for the full control effect
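10 nM Pol kappa was preincubated with compounds for 15 min at room temperature. Reaction started with 50 nM (final) substrate. Fluorescence read kinetically at 0 and 10 min.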
Pol eta inh – DNA polymerase eta (human) inhibition; Q9Y253; recombinant Pol eta, fluorescent DNA replication assay; Potency, µM (series often up to 114 µM), without a hit: at the top dose activity change, negative = inhibition, hits mostly inhibitors; 1.2% of 390,000 active; AID 588591; note: % is set by controls: 0 for no effect and ±100 for the full control effect
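Fluorescent replication assay: 50 nM final substrate added after a 15 min room-temperature compound preincubation with 10 nM enzyme. Signal taken at 0 min and again at 10 min.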
GLS inh – glutaminase GLS (human) inhibition. O94925. GLS enzymatic activity, qHTS titration. Potency, µM (titrated, usually from 45.5 µM), without a hit: at the highest dose activity change, negative = inhibition, actives largely listed as inhibitors. 0.21% of 410,000 active; note: % is set by controls: 0 for no effect and ±100 for the full control effect
Target sequence (O94925 whole entry, looked up): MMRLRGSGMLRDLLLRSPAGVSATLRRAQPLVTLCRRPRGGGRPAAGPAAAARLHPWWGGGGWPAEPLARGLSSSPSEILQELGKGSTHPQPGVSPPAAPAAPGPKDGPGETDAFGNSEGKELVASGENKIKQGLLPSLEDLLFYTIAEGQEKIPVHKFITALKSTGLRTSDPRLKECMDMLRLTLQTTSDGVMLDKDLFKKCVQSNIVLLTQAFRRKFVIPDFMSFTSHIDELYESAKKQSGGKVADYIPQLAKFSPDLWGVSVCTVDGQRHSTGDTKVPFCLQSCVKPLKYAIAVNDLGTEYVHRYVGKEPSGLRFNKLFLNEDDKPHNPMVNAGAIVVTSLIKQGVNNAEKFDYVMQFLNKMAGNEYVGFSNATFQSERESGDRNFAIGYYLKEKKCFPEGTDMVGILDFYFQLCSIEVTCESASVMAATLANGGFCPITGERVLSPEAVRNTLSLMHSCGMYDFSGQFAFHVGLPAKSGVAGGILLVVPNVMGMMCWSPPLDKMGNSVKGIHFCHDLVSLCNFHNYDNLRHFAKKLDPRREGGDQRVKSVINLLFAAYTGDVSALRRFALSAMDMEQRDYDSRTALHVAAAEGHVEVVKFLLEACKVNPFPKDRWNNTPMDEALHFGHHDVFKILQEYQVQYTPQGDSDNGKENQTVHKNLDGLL
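Two-point fluorescence kinetic (t0, 30 min RT) for hKGA; glutamate detected via glutamate oxidase–HRP–Amplex Red. Substrate: 1 mM L-glutamine solution; buffer 45 mM KH2PO4, pH 8.2.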
Pol iota inh – DNA polymerase iota (human) inhibition; Q9UNA4; Potency, µM (highest dose often 115 µM), for inactives: at the highest dose activity, negative = inhibition, actives largely listed as inhibitors; AID 588590; 1% of 390,000 active; Pol iota fluorescent replication assay, 10 min
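Fluorescent replication assay read twice, at 0 min and 10 min after adding 50 nM (final) substrate. Enzyme (10 nM) and compounds were first incubated 15 min at room temperature; enzyme-free buffer wells were negative controls.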
POLB inh – DNA polymerase beta (human) inhibition; Potency, µM (top dose mostly 114 µM), without a hit: at the highest dose activity change, negative = inhibition, usual class: inhibitors; Pol beta primer extension/strand displacement, fluorescence kinetic; 1.3% of 340,000 active; AID 485314; note: % is set by controls: 0 for no effect and ±100 for the full control effect
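10 nM enzyme + cpd, 15 min RT; start with substrate 50 nM final; read 0 min and after 10 min RT. Corrected, normalized data; 4-parameter Hill curve fit.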
APE1 inh – blocks human APE1 abasic DNA cleavage. P27695. recombinant APE1, TAMRA/BHQ-2 abasic DNA cleavage fluorescence. Potency, µM (top dose mostly 65.8 µM), for the others: at the highest dose activity change, negative = inhibition, actives largely listed as inhibitors. 0.35% of 350,000 active. AID 2517;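 note: plate controls were vehicle for no effect and reference inhibitor for full effect; nearly all actives have a fitted effect of over 55% in size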
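Compound pre-exposure to 0.75 nM APE1, 15 min at ambient temperature. Reaction initiated with 50 nM TAMRA/BHQ-2 THF substrate, read immediately in kinetic mode, 525 nm excitation, 598 nm emission.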
Active calls of the source: *; ! = not active in a repeat; [ ] = dose if it differs, or a comment. Rows were chosen to be rich in hits. Some 2.4% of all compounds tested hit in one or more screens of this group. Calls come from the whole dose curve; as a rule, active = well fitted curve in the direction sought with a large enough effect; inconclusive = small, poorly fitted or top-dose-only effect, or another doubt; inactive = no such curve, though single readings can be large; an effect the other way counts as inactive or inconclusive. Potency is the fitted concentration of half-maximal effect.

How did Cc1cc(C)cc(NC(=O)c2ccccc2NC(=O)CCC(=O)O)c1 do in these assays?
Pol kappa inh: -12.8%; Pol eta inh: -5.6%; GLS inh: 5.2%; Pol iota inh: 22.2%; POLB inh: 7.2%; APE1 inh: 0.0%

What do the screens show for `O=C(O)c1cc(-c2ccc(/C=c3\sc4nc5ccc(Br)cc5n4c3=O)o2)ccc1Cl`?
POLB inh: 1.58µM*; APE1 inh: 2.67µM*

What do the screens show for `CCCCOC(=O)C1=C(C)NC(=O)NC1c1cccc([N+](=O)[O-])c1` (stereo unspecified)?
Pol kappa inh: -2.7%; Pol eta inh: -8.9%; GLS inh: -1.8%; Pol iota inh: -18.7%; POLB inh: 3.1%; APE1 inh: 19.8%

How did CC(C)c1ccc(/C=c2\sc3n(c2=O)C(N)=C(C#N)C(c2ccc(C(C)C)cc2)C=3C(N)=O)cc1 (stereo unspecified) do in these assays?
Pol kappa inh: -16.8%; Pol eta inh: 4.7%; GLS inh: -13.9%; Pol iota inh: 46.7%

What do the screens show for `COc1ccc(Nc2ccccc2N)cc1`?
Pol kappa inh: -10.6%; Pol eta inh: -13.4%; GLS inh: 10µM*; Pol iota inh: 50.4%; POLB inh: 8.5%; APE1 inh: -5.2%

What do the screens show for `COc1ccc(CC(=O)Nc2cccc(-c3ccc4nnc(C)n4n3)c2)cc1`?
Pol kappa inh: -13.1%; Pol eta inh: -2.3%; GLS inh: -13.6%; Pol iota inh: 15.3%; POLB inh: 51.0%; APE1 inh: 3.1%

How did Cc1nonc1NC(=O)CSc1nc2ccccc2[nH]1 do in these assays?
Pol kappa inh: -5.5%; Pol eta inh: inconclusive; GLS inh: -1.5%; Pol iota inh: inconclusive; POLB inh: inconclusive; APE1 inh: inconclusive

How did Cc1nc(CNC(=O)c2ccccc2OC2CCN(S(C)(=O)=O)CC2)cs1 do in these assays?
Pol kappa inh: 3.1%; Pol eta inh: -17.6%; GLS inh: 4.4%; Pol iota inh: 26.5%; POLB inh: 45.1%; APE1 inh: 0.5%

What do the screens show for `Cn1c(=O)n(C)c2cc(NS(C)(=O)=O)ccc21`?
Pol kappa inh: -8.3%; Pol eta inh: -11.3%; GLS inh: 5.3%; Pol iota inh: 4.8%; POLB inh: 17.0%; APE1 inh: 7.7%

Results for COc1ccc(S(=O)(=O)Cc2ccc(C(=O)N3CCc4ccccc4C3)o2)cc1 ?
Pol kappa inh: 2.6%; Pol eta inh: -8.9%; GLS inh: -3.3%; Pol iota inh: 13.4%; POLB inh: -22.1%; APE1 inh: -1.2%

Results for COc1ccccc1-c1nn2c(-c3ccco3)nnc2s1 ?
Pol kappa inh: -14.9%; Pol eta inh: -10.4%; GLS inh: 0.0%; Pol iota inh: inconclusive; POLB inh: 14.1µM*; APE1 inh: -9.3%

Results for Oc1c(C=NCc2ccccc2)sc2ccccc12 ?
Pol kappa inh: -4.2%; Pol eta inh: -7.5%; GLS inh: 2.4%; Pol iota inh: 43.4%; POLB inh: 5.1%; APE1 inh: -0.1%

Results for CC(C)C[C@H](NC(=O)[C@@H]1CCCN1C(=O)[C@H](CO)NC(=O)[C@H](Cc1ccccc1)NC(=O)CNC(=O)[C@@H]1CCCN1C(=O)[C@@H]1CCCN1C(=O)[C@@H](N)CCCN=C(N)N)C(=O)O ?
Pol kappa inh: 15.5%[60.1 µM]; APE1 inh: 0.501µM*

How did Cn1c2cc(B(O)O)sc2c2cnn(Cc3c(F)cccc3F)c(=O)c21 do in these assays?
APE1 inh: 21.2µM*

What do the screens show for `CCN1CCN(C(=O)c2ccc3c(=O)n(Cc4ccccc4OC)c(=S)[nH]c3c2)CC1`?
Pol kappa inh: 1.7%; Pol eta inh: -1.4%; GLS inh: 11.2µM*; Pol iota inh: 20.4%; POLB inh: -0.3%; APE1 inh: -0.3%

What do the screens show for `Cc1cccc(NC(=O)CNCC(=O)Nc2cccc(C)c2C)c1C`?
Pol kappa inh: 18.2%; Pol eta inh: -5.1%; GLS inh: 4.8%; Pol iota inh: 52.8%; POLB inh: 40.5%; APE1 inh: -10.6%

How did CCOc1ccccc1N1CCN(S(=O)(=O)c2ccc3c4c(cccc24)C(=O)N3)CC1 do in these assays?
Pol kappa inh: 44.7µM*; Pol eta inh: 79.4µM*; GLS inh: -8.3%; Pol iota inh: 14.1µM*; POLB inh: inconclusive; APE1 inh: inconclusive

What do the screens show for `CCNC(=O)CC1C(=O)N(c2ccc(C)cc2)C(=O)N1CCC(C)C` (stereo unspecified)?
Pol kappa inh: -4.9%; Pol eta inh: -22.9%; GLS inh: -4.2%; Pol iota inh: 130.1%; POLB inh: 2.4%; APE1 inh: 21.3%

How did COC(=O)c1ccc(/C=C2\CCn3c2nc2cc(C(=O)O)ccc2c3=O)cc1 do in these assays?
Pol kappa inh: -3.4%; Pol eta inh: -3.2%; GLS inh: 11.7%; Pol iota inh: inconclusive; POLB inh: 6.7%; APE1 inh: 20.7%

How did Nc1ncnc2oc(-c3ccoc3)c(-c3ccco3)c12 do in these assays?
Pol kappa inh: 20µM*; Pol iota inh: 11.2µM*

What do the screens show for `CC(=O)Nc1cccc(NC(=O)Cc2cccs2)c1`?
Pol kappa inh: -19.7%; Pol eta inh: 35.5µM*; GLS inh: -12.5%; Pol iota inh: inconclusive; POLB inh: -13.4%; APE1 inh: -15.2%

What do the screens show for `COc1cccc(NC(=O)Cn2nnc(C(=O)NCCc3ccccc3)c2N)c1`?
Pol kappa inh: -33.5%; Pol eta inh: 8.2%; GLS inh: 6.4%; Pol iota inh: 31.6µM*; POLB inh: inconclusive; APE1 inh: 1.2%

What do the screens show for `COc1ccc(C2C3=C(CC(C)(C)CC3=O)Oc3ncn4nc(-c5ccccc5)nc4c32)cc1` (stereo unspecified)?
Pol kappa inh: -18.9%; Pol eta inh: -2.6%; GLS inh: -0.3%; Pol iota inh: -22.2%

Results for CN(Cc1ccccc1)C(=O)C1CCN(S(=O)(=O)c2cccc3nonc23)CC1 ?
Pol kappa inh: 1.4%; Pol eta inh: 2.7%; GLS inh: 10µM*; Pol iota inh: inconclusive; POLB inh: -8.7%; APE1 inh: 16.2%

What do the screens show for `CCOC(=O)C1=C(Cc2ccc(Cl)cc2)C(=O)c2ccccc2C1=O`?
Pol kappa inh: 7.8%; Pol eta inh: -28.4%; GLS inh: 13.3%; Pol iota inh: 14.1µM*; POLB inh: 9.7%; APE1 inh: 9.9%

What do the screens show for `C[N+](C)(CCCCCI)c1ccc(/C=C/c2nc3ccccc3s2)cc1`?
Pol kappa inh: 44.7µM*; Pol iota inh: 79.4µM*

What do the screens show for `CCOc1ccc(NC(=O)Nc2ccc3c(c2)CCC3)cc1`?
Pol kappa inh: 9.6%; Pol eta inh: -10.8%; GLS inh: -1.6%; Pol iota inh: 31.2%; POLB inh: 25.1µM*; APE1 inh: -7.0%
